The values that follow come from the supplement of paper PMC9950053.

Where a name gives a salt, the structure may show the parent alone.

In the assay the test system is Danio rerio larvae (5 dpf). Description: combined optomotor response (time in upper well half, down vs up moving lines, periods 7-14) minus DMSO control (percentage points); higher = stronger optomotor response than DMSO larvae. The following applies: 10 µM; exposure time: 3 h pre-incubation + 3 h imaging.
`CCOc1nc2cccc(C(=O)O)c2n1Cc1ccc(-c2ccccc2-c2nnn[nH]2)cc1` [Candesartan]: the combined optomotor response is 7.2.
In the case of `Nc1nc(F)nc2c1ncn2[C@@H]1O[C@H](CO)[C@@H](O)[C@@H]1O` [Fludarabine], the combined optomotor response was -1.67.
As to `CNC(=O)c1ccccc1Sc1ccc2c(/C=C/c3ccccn3)n[nH]c2c1` [Axitinib], the combined optomotor response stood at 3.98.
The value for `CN/C(=N\CCSCc1nc[nH]c1C)NC#N` [Cimetidine] was 0.13; that for `CN1CCN(CCCN2c3ccccc3Sc3ccc(Cl)cc32)CC1` [Prochlorperazine dimaleate] was 6.24; that for `Cc1cccc(CN2CCN(C(c3ccccc3)c3ccc(Cl)cc3)CC2)c1` (centres undefined) [Meclizine dihydrochloride] was -13.9.
`NC(=O)N1c2ccccc2C=Cc2ccccc21` [Carbamazepine]: the combined optomotor response turned out to be 6.15.
On to `CCCN(CCC)S(=O)(=O)c1ccc(C(=O)O)cc1` [Probenecid], for which the combined optomotor response was 4.87.
As to `CN(CCOc1ccc(CC2SC(=O)NC2=O)cc1)c1ccccn1` (centres undefined) [Rosiglitazone], the combined optomotor response was found to be 3.93.
With `O=C(O)CCCc1ccccc1` [Sodium 4-Phenylbutyrate], the combined optomotor response was determined as 4.62.
Regarding `CCCCCCCCc1ccc(CCC(N)(CO)CO)cc1`, the combined optomotor response is -4.85.
Take `Cc1ccccc1C(=O)Nc1ccc(C(=O)N2CCCC(O)c3cc(Cl)ccc32)c(C)c1` (centres undefined) [Tolvaptan]: the combined optomotor response turned out to be 4.13.
To `CN1CCC[C@@H]1CCO[C@](C)(c1ccccc1)c1ccc(Cl)cc1` [Clemastine fumarate] belongs 7.99; to `Clc1ccc(COC(Cn2ccnc2)c2ccc(Cl)cc2Cl)c(Cl)c1` (centres undefined) [Miconazole nitrate], -12.3; to `Nc1cccc2c1CN(C1CCC(=O)NC1=O)C2=O` (centres undefined) [Lenalidomide], 1.12.
The value for `Nc1nc2[nH]cc(CCc3ccc(C(=O)N[C@@H](CCC(=O)O)C(=O)O)cc3)c2c(=O)[nH]1` [Pemetrexed] was 1.31; that for `Nc1cc(N2CCCCC2)nc(N)[n+]1[O-]` [Minoxidil] was -1.34.
`CO[C@H]1/C=C/O[C@@]2(C)Oc3c(C)c(O)c4c(O)c(c5c(nc6cc(C)ccn65)c4c3C2=O)NC(=O)/C(C)=C\C=C\[C@H](C)[C@H](O)[C@@H](C)[C@@H](O)[C@@H](C)[C@H](OC(C)=O)[C@@H]1C` [Rifaximin]: the combined optomotor response was 2.32.
Regarding `COc1cccc2c1C(=O)c1c(O)c3c(c(O)c1C2=O)C[C@@](O)(C(=O)CO)C[C@@H]3O[C@H]1C[C@H](N)[C@H](O)[C@H](C)O1` [Doxorubicin hydrochloride], the combined optomotor response is -1.96.
To `CCOC(=O)[C@H](CCc1ccccc1)N[C@H]1CCc2ccccc2N(CC(=O)O)C1=O` [Benazepril hydrochloride] belongs 5.66.
Consider `C#C[C@]1(O)CC[C@H]2[C@@H]3CCC4=CC(=O)CC[C@@H]4[C@H]3CC[C@@]21CC` [Levonorgestrel], for which the combined optomotor response was found to be 6.62.
Turning to `Cc1ccc(-c2cc(C(F)(F)F)nn2-c2ccc(S(N)(=O)=O)cc2)cc1` [Celecoxib], the combined optomotor response stood at 0.0816.
For the compound `Brc1c(NC2=NCCN2)ccc2nccnc12`, the combined optomotor response turned out to be 5.01.
Consider `C=C1[C@H](CO)[C@@H](O)C[C@@H]1n1cnc2c(=O)[nH]c(N)nc21` [Entecavir], for which the combined optomotor response turned out to be 3.44.
As for `CCOc1cc(CC(=O)N[C@@H](CC(C)C)c2ccccc2N2CCCCC2)ccc1C(=O)O` [Repaglinide], the combined optomotor response turned out to be 2.6.
On to `CC(=O)S[C@@H]1CC2=CC(=O)CC[C@]2(C)[C@H]2CC[C@@]3(C)[C@@H](CC[C@@]34CCC(=O)O4)[C@H]12` [Spironolactone], for which the combined optomotor response amounted to 0.523.
Regarding `CC(c1cc2ccccc2s1)N(O)C(N)=O` (centres undefined) [Zileuton], the combined optomotor response was -0.859.
As for `COC(c1ccccc1)(c1ccccc1)[C@H](Oc1nc(C)cc(C)n1)C(=O)O` [Ambrisentan], the combined optomotor response was 0.559.
Take `O=C(O[C@@H]1C[C@@H]2C[C@H]3C[C@H](C1)N2CC3=O)c1c[nH]c2ccccc12` [Dolasetron mesylate]: the combined optomotor response was -2.11.
As for `COc1ccc([C@@H]2Sc3ccccc3N(CCN(C)C)C(=O)[C@@H]2OC(C)=O)cc1` [Diltiazem hydrochloride], the combined optomotor response was determined as 1.37.
With `Cc1ccsc1C(=CCCN1CCC[C@@H](C(=O)O)C1)c1sccc1C` [Tiagabine hydrochloride], the combined optomotor response amounted to 8.29.
The value for `COc1ccc(Cl)cc1C(=O)NCCc1ccc(S(=O)(=O)NC(=O)NC2CCCCC2)cc1` [Glibenclamide] was 1.3; that for `Cc1ccc(O)c([C@H](CCN(C(C)C)C(C)C)c2ccccc2)c1` [Tolterodine L-tartrate] was -1.96; that for `CCc1ccc(CCOc2ccc(CC3SC(=O)NC3=O)cc2)nc1` (centres undefined) [Pioglitazone hydrochloride] was -1.77.
